# Measurements as given in PubChem BioAssay (NCI).
# About 83,000 compounds went through this panel and 20% of them were active in at least one assay; those are over-represented in the sample as a whole.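 Growth was measured after 48 h exposure to one concentration of compound in 96-well plates. Values under 10 count as active.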 Unmarked numbers belong to inactive results. The source made the active and inactive calls.
# What was measured:
# Experiment in all cases: NCI-60 one-dose screen, 48 h (100 = growth as untreated, 0 = no growth, -100 = all killed)
# Conditions in all cases: 10 µM unless noted
# SR leukemia = system: SR leukemia
# RPMI-8226 leukemia = system: RPMI-8226 leukemia
# OVCAR-8 ovarian = system: OVCAR-8 ovarian
# OVCAR-5 ovarian = system: OVCAR-5 ovarian
# OVCAR-4 ovarian = system: OVCAR-4 ovarian
# SK-OV-3 ovarian = system: SK-OV-3 ovarian
# IGROV1 ovarian = system: IGROV1 ovarian
# OVCAR-3 ovarian = system: OVCAR-3 ovarian
# HS 578T breast = system: HS 578T breast
# NCI/ADR-RES ovarian = system: NCI/ADR-RES ovarian
Compound,growth (SR leukemia),growth (RPMI-8226 leukemia),growth (OVCAR-8 ovarian),growth (OVCAR-5 ovarian),growth (OVCAR-4 ovarian),growth (SK-OV-3 ovarian),growth (IGROV1 ovarian),growth (OVCAR-3 ovarian),growth (HS 578T breast),growth (NCI/ADR-RES ovarian)
C#Cc1cccc(NC(=O)C2CCCN(C(=O)CCl)C2)c1 (stereo unspecified),10.9% [8.25 µM],64.4% [8.25 µM],30.1% [8.25 µM],78.8% [8.25 µM],68.9% [8.25 µM],89.8% [8.25 µM],-72% [8.25 µM] (active),5.16% [8.25 µM] (active),85.6% [8.25 µM],–
COc1ccc(C(=O)/C=C/c2cc(-c3cc(OC)c(OC)c(OC)c3)n[nH]2)cc1OC,-15.6% (active),-36% (active),-4.15% (active),32.9%,13.3%,51.6%,-5.47% (active),-55.3% (active),57.1%,–
Cc1cccc(C)c1NC(=O)CSC(=S)N1CCCCC1,101%,104%,105%,101%,106%,110%,90.7%,103%,96.8%,–
Cc1ccc(-c2ccc(Nc3ccccc3)nn2)cc1S(N)(=O)=O,23.6%,86.1%,94.1%,101%,94.7%,100%,97.3%,94.6%,–,–
Nc1c(C(=O)Nc2cccc(Cl)c2)sc2ncc(Cl)cc12,66.3%,75%,81.9%,88.8%,-4.92% (active),81%,79.5%,71.4%,–,–
C=C(C)[C@@H]1CC[C@]2(/C=N/Nc3ccncc3)CC[C@]3(C)[C@H](CC[C@@H]4[C@@]5(C)CCCNC(C)(C)[C@@H]5CC[C@]43C)[C@@H]12,17.9%,28.7%,95.2%,105%,89.9%,113%,96.4%,84.5%,83.2%,94.5%
COc1cccc(-c2nn(-c3ccccc3)cc2-c2ccnc(NCCNS(=O)(=O)c3ccc(C(F)(F)F)cc3)c2)c1,-16.1% (active),-4.8% (active),15.7%,24.9%,31.2%,24.5%,28%,7.03% (active),33.9%,–
N#CCCCCCn1c2ccccc2c2c3[nH]c(=O)[nH]c(=O)c3c3c4ccccc4n(CCCCCC#N)c3c21,20.3%,53.4%,27.4%,92.4%,58.7%,72.7%,22.4%,49.2%,51.6%,–
Cc1ccc(Cc2cnc(NC(=O)/C=C/c3cccc(C)c3)s2)cc1,13.2%,3.37% (active),21%,20.9%,12.9%,15.7%,18.3%,-41.4% (active),6.83% (active),–
Cc1cc(Cl)nc(N(CCNc2ccnc3cc(Cl)ccc23)Cc2ccco2)n1,-3.12% (active),-30.7% (active),45.3%,80.5%,53.1%,123%,38.3%,-41.2% (active),79.2%,44.5%
N=C(N)N=Nc1ccc(O)cc1,35.6% [100 µM],65.7% [100 µM],36.7% [100 µM],116% [100 µM],68.9% [100 µM],106% [100 µM],85% [100 µM],68.3% [100 µM],60% [100 µM],36.8% [100 µM]
COc1ccc2c(c1)c(-c1nc(-c3cn(C)c4ncccc34)cs1)cn2CCCN1CCCCC1,-39.1% (active),-8.74% (active),59.6%,85.3%,74.7%,89.8%,66.1%,-52.1% (active),73.7%,–
C/C(=C(/c1ccccc1)c1ccc(N2C(=O)c3cccc4c(NCc5ccccc5)ccc(c34)C2=O)cc1)c1ccccc1,83.6%,102%,95%,102%,101%,111%,94.8%,110%,96%,–
CC/C=C\C[C@H]1CC=C2C(=O)C=C[C@@H]2CC=CCCCC(=O)O[C@@H](CCCCC)CC=C2C(=O)C=C[C@@H]2CC=CCCCC(=O)O[C@@H](CCCCC)CC=C2C(=O)C=C[C@@H]2CC=CCCCC(=O)O[C@@H](CCCCC)CC=C2C(=O)C=C[C@@H]2CC=CCCCC(=O)O1,2.79% [7.9 µM] (active),0.23% [7.9 µM] (active),-21.9% [7.9 µM] (active),75.1% [7.9 µM],21.6% [7.9 µM],73.4% [7.9 µM],8.16% [7.9 µM] (active),-14% [7.9 µM] (active),41.9% [7.9 µM],–
COc1ccc(/C=C(\C#N)c2cc3ccccc3n2S(C)(=O)=O)cc1,53.1%,79.1%,95.9%,99.3%,93.4%,112%,74%,94.8%,95.6%,–
Cc1cccc2c1NC(=O)[C@@]21[C@H](C(=O)c2ccccc2)[C@]2(C(=O)Nc3ccccc32)[C@H]2CCCN21,-6.48% [100 µM] (active),30.9% [100 µM],-17.2% [100 µM] (active),101% [100 µM],-20.3% [100 µM] (active),11.1% [100 µM],43% [100 µM],2.54% [100 µM] (active),16% [100 µM],109% [100 µM]
N#CC1=C(N)Oc2c(c(N)nn2-c2ccccc2)C1c1ccc(Cl)cc1Cl (stereo unspecified),97.3%,94.4%,96.9%,98.2%,95.7%,92.5%,101%,110%,101%,–
CC1=NN(c2ccc(S(=O)(=O)O)cc2Cl)C(=O)C1,113%,104%,99.9%,94.3%,102%,105%,105%,158%,131%,–
COc1cc(-c2nc(-c3ccccc3)c(-c3ccccc3)[nH]2)cc(OC)c1O,4.48% (active),0.561% (active),-0.964% (active),75.3%,-36.5% (active),-0.937% (active),22.3%,-80.9% (active),9.67% (active),–
Brc1ccc(Cn2nnnc2-c2ccn(-c3ccccc3)n2)cc1,56.4%,59.2%,110%,32%,72.7%,82.1%,77.8%,86.8%,77.7%,–
N#Cc1cnc2cc(OC[C@@H](O)CO)c(NC(=O)CC3CSSC3)cc2c1Nc1ccc(OCc2cccc(F)c2)c(Cl)c1,1.96% (active),-29.7% (active),-48.2% (active),-72.8% (active),-64.4% (active),-86.2% (active),-56% (active),-81.3% (active),-39.8% (active),–
COc1cc2c(cc1-c1c(C)noc1C)ncc1nc(C3CC3)n([C@H](C)COC(F)F)c12,25.5%,17.8%,46.3%,84.2%,58.7%,1.36% (active),58.6%,42%,8.14% (active),–
Cc1ccc(-c2nc3ccc(Cl)cc3c(=O)n2N2C(=O)CSC2c2ccccc2Cl)cc1 (stereo unspecified),80.8%,80.1%,27.3%,82.7%,14.4%,36.2%,57.5%,58.6%,56.6%,–
NC1=C(C/C(N)=N\O)C(c2ccccc2Cl)c2c(ccc3ccccc23)O1 (stereo unspecified),54.7%,81.9%,90.7%,100%,110%,92.2%,59.2%,77.9%,83.9%,57.6%
COC(=O)[C@]12CC[C@@H](C)[C@H](C)[C@@H]1C1=CC[C@@H]3[C@@]4(C)C[C@@H](OC(C)=O)[C@H](O)[C@@](C)(CO)[C@@H]4[C@H](O)C[C@@]3(C)[C@]1(C)CC2,-45.7% (active),-29.4% (active),-60.9% (active),-78.2% (active),-79.6% (active),-95.4% (active),-58.8% (active),-85% (active),-50.5% (active),–
CC(=O)c1c(C)[nH]c(-c2nc3ccc(N4CCN(C)CC4)cc3[nH]2)c1-c1ccc(N(C)C)cc1,33%,0.258% (active),43.7%,41.6%,37.2%,12.6%,15.6%,34.6%,21.1%,–
C[C@H]1[C@@H]2[C@H]3CC[C@@H]4[C@@]5(C)Cc6c([nH]c7ccccc67)C(C)(C)[C@@H]5CC[C@@]4(C)[C@]3(C)CC[C@]23CO[C@]1(C)[C@@H](C(=O)/C=C/c1ccccn1)C3,55.6%,62.5%,63.3%,108%,83.7%,112%,106%,96.2%,87.7%,–
